Out of some 69,000 compounds screened, about 8,600 (12%) showed an effect of 50% or more. For the sample, strong results were picked, then their nearest neighbours and some compounds at random.
system: Plasmodium berghei; assay: Screen against P. berghei liver stage (PbLuc), transformed with Luciferase, at 10uM; format: functional, HepG2; settings: tested at 10 uM

| SMILES | INHIBITION [%] |
| --- | --- |
| CN(C)c1nc2c(c(N3CCCC4(CC3)CNC(=O)O4)n1)CCCC2 (configuration not stated) | -26.8 |
| CN(C)S(=O)(=O)N1CC[C@]2(C[C@H](Oc3ncccc3F)CO2)C1 | 34.1 |
| Cc1cnc(N2CCOCC3(CCN(c4ccccn4)C3)C2)nc1 (configuration not stated) | 34.4 |
| CCOCCn1nc(C)cc1C(=O)N(C)Cc1cccc2ncccc12 | 36 |
| CN(Cc1cncnc1)Cc1cn2c(n1)CN(C1CCOC1)CC2 (configuration not stated) | 1.28 |
| CCCc1noc(CCC(=O)N2CCCC2Cn2cc(C)cn2)n1 (configuration not stated) | -13.5 |
| c1cc(CNCC2OCCc3cn(CC4CCOCC4)nc32)ccn1 (configuration not stated) | 19.9 |
| O=C(NC1CC(F)(F)C1)[C@]12COC[C@H]1CN(Cc1ccsc1)C2 | 35.8 |
| O=C(COCC1CCCO1)N1CCCN(Cc2ccccc2F)CC1 (configuration not stated) | 53 |
| Cn1cccc1C(=O)N[C@@H]1CN(Cc2ccsc2)[C@@H]2COC[C@@H]21 | -37.4 |
| Cc1cc(NCCCc2c(C)noc2C)nc(N)n1 | 35 |
| Fc1ccc(-c2nnc(CN3CCn4c(nnc4C4CC4)C3)o2)cc1 | 0.0932 |
| COC(=O)CC1CCCCN1CC(=O)Nc1cc(F)ccc1F (configuration not stated) | 47.2 |
| OCCN1CCCCC1C1OCCO1 (configuration not stated) | -45.2 |
| Cn1ncc2c(N3CCC(CC(=O)N4CCCC4)CC3)ncnc21 | 11.9 |
| CC(C)c1ccc(C(=O)O)cc1S(=O)(=O)Nc1ccc(=O)n(C)c1 | -3.87 |
| CNc1ccc(CC2CCCN(C(=O)c3scnc3C)C2)nn1 (configuration not stated) | 26.3 |
| CN1CCC2(CC1)CN(C(=O)c1cccnc1)c1ccc(Cl)cc12 | 26.7 |
| Cc1ncc(C(=O)NC2CCc3nccn3C2)c(C(C)C)n1 (configuration not stated) | 11.6 |
| Cc1ccsc1C(=O)N1CCC(Nc2cccnc2)CC1 | -36.6 |
| CC(C)N(CC(=O)Nc1ccc(Br)cc1Cl)Cc1cccnc1 | 73.2 |
| Cc1ccoc1C(=O)N1C[C@H]2CCC[C@@]2(COCc2ccncc2)C1 | 41.8 |
| O=S(=O)(C1CC1)N1C[C@H](Oc2ccccn2)[C@H]2OCCC[C@H]21 | 15.4 |
| COc1cc(CN2CCCC2)ccc1Oc1ncccc1C(F)(F)F | 80.3 |
| Cc1nc(N2CCC(C(O)c3nccn3C)CC2)c2c(C)noc2n1 (configuration not stated) | 52.2 |
| COc1ccc2c(C(=O)N(C)C)cc(-c3cnc(N)nc3)nc2c1 | 15.7 |

| SMILES | INHIBITION [%] |
| --- | --- |
| Cc1cc(CN[C@@H](Cc2ccccc2)C(N)=O)c(C)s1 | 53.3 |
| CC(C)c1ccc(O)c(C(=O)N2CCN(Cc3cscn3)CC2)c1 | 54.9 |
| O=C(C1CCOCC1)N1C[C@@H]2CC[C@H]1CN(C1Cc3ccccc3C1)C2 | -59.3 |
| CNc1cc(C2CN(C(=O)c3ccn(C)n3)CCO2)nc(C)n1 (configuration not stated) | -29 |
| CCc1cnc(CN(C)C(=O)Nc2cnn(CC3CCCO3)c2)s1 (configuration not stated) | 51.4 |
| Cn1cc(C(=O)N2CCC(c3cc(CCO)n(C)n3)C2)cn1 (configuration not stated) | 0.696 |
| Cc1nc(-c2c(C)noc2C)cc(C2CCN(CC(=O)N(C)C)CC2)n1 | 13.8 |
| c1ncn(CC2CCCCN2Cc2csc(-c3ccsc3)n2)n1 (configuration not stated) | -58.7 |
| Cc1ccc(C(=O)NCCCN(C)S(C)(=O)=O)c(=O)[nH]1 | 40.4 |
| CC(C)c1nnsc1CNC(=O)C1CCN(C(=O)C2CCC2)CC1 | 44.6 |
| Cc1ccc(CC2COCCN(S(=O)(=O)c3ccccc3)C2)nc1 (configuration not stated) | 1.62 |
| O=C(NCC1CC1)Nc1cnc2ccc(F)cc2c1O | 23.2 |
| O=C(NCc1nnc2n1CCC2)N(Cc1ccc(F)cc1)C1CC1 | 50.4 |
| CC(C)N(C)CCNC(=O)N1CCN(Cc2ccon2)CC1 | -0.514 |
| O=C(C[C@@H]1COC[C@H]2CN(Cc3cccnc3)C[C@@H]12)N1CCCC1 | -11.6 |
| CS(=O)(=O)CCCSCc1cc(F)cc(Br)c1 | 31.2 |
| Cc1oncc1C(=O)NCc1cc(=O)n2c(n1)CN(CC(C)C)CCC2 | 38.3 |
| O[C@]1(c2ccccn2)CC[C@@H]2CN(Cc3cccc4ncccc34)C[C@@H]21 | 27.9 |
| CN(C)C(=O)CCNC(=O)Nc1cccc(Cl)c1-n1cccn1 | -10.3 |
| COc1ccccc1CCN(C)C(C)c1nc(-c2cccnc2)no1 (configuration not stated) | 68.1 |
| CC(C)[C@@H]1CN(C(=O)NCc2ccco2)C[C@H]1NS(=O)(=O)N(C)C | 62.8 |
| NC(=O)CSc1ccccc1NC(=O)C1CCCCC1 | 21.1 |
| Cc1oc(C(=O)O)cc1S(=O)(=O)Nc1ccc(Cl)cc1F | -20.2 |
| COCC1CN(C(=O)CS(C)(=O)=O)Cc2ncn(CC3CC3)c21 (configuration not stated) | 50 |
| CC(C)Nc1ncnc2c1CCN(C(=O)CN(C)C)CC2 | 36.9 |
| COc1ccc2c(c1)OCC(CNC(=O)NC(C)(C)C)C2 (configuration not stated) | 31 |
